Inconclusive results are not listed. The source made the active and inactive calls. Calls follow the shape of the dose curve; as a rule, active = well fitted inhibition curve with a large enough effect; inconclusive = small, poorly fitted or top-dose-only effect; inactive = flat fitted curve, though single readings scatter.
Experiments:
Test in all cases: qHTS profiling for inhibitors of Plasmodium falciparum proliferation (AID 504749); also: nearly all actives have a fitted effect of over 60% in size
3D7 = conditions: P. falciparum in erythrocytes, SYBR Green DNA, 72 h; series mostly up to 28.7 µM
Summary of the method: (§1)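 Quantitative HTS: compounds pinned into medium, infected erythrocytes added (0.3% parasitemia, 2.5% hematocrit), 72 h culture at 37 C under 5% CO2. Saponin/Triton lysis with SYBR Green I, overnight RT, then fluorescence read.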

CP185 = conditions: P. falciparum in erythrocytes, SYBR Green DNA, 72 h; series mostly up to 28.7 µM
Summary of the method: as §1

CP192 = conditions: P. falciparum in erythrocytes, SYBR Green DNA, 72 h; series mostly up to 28.7 µM
Summary of the method: as §1

CP194 = conditions: P. falciparum in erythrocytes, SYBR Green DNA, 72 h; series mostly up to 28.7 µM
Summary of the method: as §1

CP201 = conditions: P. falciparum in erythrocytes, SYBR Green DNA, 72 h; series mostly up to 28.7 µM
Summary of the method: as §1

CP237 = conditions: P. falciparum in erythrocytes, SYBR Green DNA, 72 h; series mostly up to 28.7 µM
Summary of the method: as §1

CP238 = conditions: P. falciparum in erythrocytes, SYBR Green DNA, 72 h; series mostly up to 28.7 µM
Summary of the method: as §1

CP247 = conditions: P. falciparum in erythrocytes, SYBR Green DNA, 72 h; series mostly up to 28.7 µM
Summary of the method: as §1

CP262 = conditions: P. falciparum in erythrocytes, SYBR Green DNA, 72 h; series mostly up to 28.7 µM
Summary of the method: as §1

CP265 = conditions: P. falciparum in erythrocytes, SYBR Green DNA, 72 h; series mostly up to 12.8 µM
Summary of the method: as §1

CP266 = conditions: P. falciparum in erythrocytes, SYBR Green DNA, 72 h; series mostly up to 12.8 µM
Summary of the method: as §1

CP268 = conditions: P. falciparum in erythrocytes, SYBR Green DNA, 72 h; series mostly up to 28.7 µM
Summary of the method: as §1

CP286 = conditions: P. falciparum in erythrocytes, SYBR Green DNA, 72 h; series mostly up to 28.7 µM
Summary of the method: as §1

CP305 = conditions: P. falciparum in erythrocytes, SYBR Green DNA, 72 h; series mostly up to 28.7 µM
Summary of the method: as §1

DIV30 = conditions: P. falciparum in erythrocytes, SYBR Green DNA, 72 h; series mostly up to 28.7 µM
Summary of the method: as §1

GB4 = conditions: P. falciparum in erythrocytes, SYBR Green DNA, 72 h; series mostly up to 28.7 µM
Summary of the method: as §1

HB3 = conditions: P. falciparum in erythrocytes, SYBR Green DNA, 72 h; series mostly up to 28.7 µM
Summary of the method: as §1

P94_40 = conditions: P. falciparum in erythrocytes, SYBR Green DNA, 72 h; series mostly up to 28.7 µM
Summary of the method: as §1

PC49 = conditions: P. falciparum in erythrocytes, SYBR Green DNA, 72 h; series mostly up to 28.7 µM
Summary of the method: as §1

TAB109 = conditions: P. falciparum in erythrocytes, SYBR Green DNA, 72 h; series mostly up to 12.8 µM
Summary of the method: as §1

Measured: Potency

CC(C)c1c(CN(C)[C@@H](C)Cc2ccccc2)n(C)n(-c2ccccc2)c1=O
inactive: all assays above

C[C@]12CC[C@H]3[C@@H](CCC4=CC(=O)CC[C@@]43C)[C@@H]1CC[C@@H]2O
inactive: all assays above

From PubChem BioAssay (NCATS)
